The text below walks through data of PubChem BioAssay (NCI).

Compounds without any hit were thinned out: in the full panel of roughly 83,000, 20% have a hit.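 Plates (96-well) were seeded with cells, treated with compound at one concentration, and incubated for 48 hours before percent growth was determined.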 A number with no mark means an inactive call. Activity calls are given as the source filed them. How the source made its calls: active means growth percent below 10; inactive means the rest.

Holding throughout (assay): NCI-60 one-dose screen, 48 h (100 = growth as untreated, 0 = no growth, -100 = all killed)
What all share (details): 10 µM unless noted

Assay [1] relates to SK-MEL-2 melanoma.
Assay [2] has as its system EKVX NSCLC.
Assay [3] deals with SN12C renal.
Assay [4] deals with UO-31 renal.
Assay [5] deals with TK-10 renal.
The test system of assay [6] is ACHN renal.
Assay [7] deals with CAKI-1 renal.
For assay [8], the system named is A498 renal.
Assay [9] has as its system CCRF-CEM leukemia.
The test system of assay [10] is MOLT-4 leukemia.
The subject of assay [11] is SR leukemia.
Assay [12] relates to RPMI-8226 leukemia.
For assay [13], the system named is OVCAR-8 ovarian.
The subject of assay [14] is OVCAR-5 ovarian.
In assay [15] the test system is OVCAR-4 ovarian.
Assay [16] has as its system SK-OV-3 ovarian.
For assay [17], the system named is IGROV1 ovarian.
For assay [18], the system named is OVCAR-3 ovarian.
Assay [19] deals with HS 578T breast.
Assay [20] relates to NCI/ADR-RES ovarian.

As for `O=C(NNC(=O)c1ccc(NC(=O)c2ccccn2)cc1)Nc1ccc([N+](=O)[O-])cc1`, the growth is 106% in assay [1]; 102% in assay [2]; 96.6% in assay [3]; 75.8% in assay [4]; 101% in assay [5]; 95.5% in assay [6]. Further, the growth was 91.6% in assay [7]; 104% in assay [8]; 103% in [9]; 103% in assay [10]; 109% in assay [11]; 106% in assay [12]. Besides, the growth in assay [13] is 104%; in [14], 92.4%; in assay [15] it was 108%; in [16], 106%; in assay [17], 88.5%; in assay [18] it was 109%. Further, the growth in [19] is 75.6%; in assay [20] it was 106%.

`O=C(Nc1ccc(OS(=O)(=O)c2ccc(F)cc2)cc1)C1CCCCCC1`: the growth in assay [1] was 98.2%; in assay [2], 96%; in [3] it was 88.9%; in [4] it was 101%; in assay [5] it was 107%; in assay [6], 110%. For the same molecule, the growth was 91.7% in assay [7]; 85.1% in assay [8]; 81.5% in assay [9]; 77.4% in [10]; 70.2% in assay [11]; 78% in assay [12]. The growth in [13] is 93.2%; in [14] it was 99.7%; in [15], 98.5%; in [16], 97.5%; in [17], 118%; in assay [18], 96.1%. Moreover, the growth was 82.4% in assay [19] and 82.1% in [20].

As to `COc1ccc(Nc2nc(-c3cc(O)c(C)c(C)c3O)cs2)cc1`, the growth is 94.9% in assay [1]; 89.2% in assay [2]; 88.4% in assay [3]; 74.7% in assay [4]; 114% in assay [5]; 82.2% in [6]. Further, the growth in [7] is 51.6%; in assay [8], 101%; in assay [9], 17.8%; in assay [10], 25.7%; in [11], 37.1%; in assay [12], 33.6%. Also, the growth in [13] was 70.7%; in assay [14] it was 103%; in [15], 73.7%; in [16], 71.3%; in [17], 66.5%; in assay [18], 10.5%. For the same molecule, the growth in assay [19] was 76.7%; in assay [20] it was 23%.

`COc1c(B(O)O)cccc1-c1cc(C)c2c(ccc3[nH]ncc32)n1`: the growth in [1] was 116%; in assay [2] it was 65.8%; in assay [3], 60.5%; in assay [4] it was 21.6%; in assay [5], 29.2%; in assay [6] it was 55.7%. In addition, the growth is -17.9% (active) in [7]; 8.91% (active) in [8]; 63.3% in assay [9]; 64.2% in assay [10]; 27.5% in [11]; 68.7% in assay [12]. Besides, the growth in assay [13] was 64.1%; in assay [14] it was 72.1%; in assay [15], 122%; in assay [16] it was 59.3%; in assay [17] it was 59.1%; in [18], 113%. In addition, the growth was 8.78% (active) in [19] and 83.3% in [20].

As to `NC(=O)c1c(NC(=O)c2ccc3ccccc3c2)sc2c1CCC(=O)C2`, the growth in assay [1] is 103%; in assay [2] it was 86.2%; in assay [3], 50.5%; in [4], 27.3%; in [5], 95.7%; in [6], 34.2%. Besides, the growth in assay [7] was 16.3%; in assay [8], 95.2%; in assay [9], 15%; in assay [10] it was 36.6%; in [11] it was 8.41% (active); in assay [12], -12.1% (active). Besides, the growth in assay [13] is 46.1%; in assay [14], 74.7%; in assay [15], 5.13% (active); in assay [16], 104%; in assay [17], 42.7%; in assay [18], 23%. Moreover, the growth in assay [19] was 49.6%; in assay [20], 85.3%.

As to `N#Cc1c(-c2ccc(Cl)cc2)c(C#N)c2c(C#N)c(N)nn2c1N`, the growth in [1] is 93.1%; in assay [2], 68.3%; in assay [3] it was 87.8%; in [4] it was 67.1%; in assay [5], 83.8%; in assay [6] it was 87.7%. Also, the growth in assay [7] is 71.6%; in [8], 78.2%; in [9], 73.9%; in assay [10] it was 79.4%; in assay [11] it was 69.5%; in assay [12], 73.9%. In addition, the growth in assay [13] was 88%; in assay [14], 86.9%; in assay [15], 82.4%; in assay [16], 70.5%; in [17] it was 74.1%; in assay [18] it was 93.8%. Besides, the growth in assay [19] was 79.4%; in assay [20], 96.3%.

As for `COc1ccc(-c2ccc(-c3ccc(C(=N)N)cc3)s2)cc1Cl`, the growth is 101% in [1]; 68.3% in assay [2]; -69.1% (active) in assay [3]; -47.6% (active) in [4]; 111% in assay [5]; -98.7% (active) in assay [6]. Also, the growth is -88.2% (active) in [7]; 90.3% in assay [8]; -41.3% (active) in assay [9]; -50.1% (active) in [10]; -7.28% (active) in assay [11]; -34.4% (active) in assay [12]. The growth was -18.2% (active) in assay [13]; 14.2% in assay [14]; -42% (active) in assay [15]; 93% in assay [16]; -87.5% (active) in [17]; -88% (active) in [18]. The growth is 44.9% in assay [19] and 78% in [20].
